The list is not random: actives were taken first. Their share in the collection is about 19%.
KB-3-1 tox: KB-3-1 parental cell cytotoxicity. hit rate 1.4% among 400,000. Potency, µM (doses to about 46.1 µM), actives largely listed as cytotoxic. KB-3-1 viability, CellTiter-Glo ATP luminescence, 72 h; further: nearly all actives have a fitted effect of over 60% in size
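Using CellTiter-Glo luminescence, growth of non-resistant KB-3-1 adenocarcinoma cells is assessed 72 h after pin-tool compound addition at 37 °C. Normalized responses across the concentration series yield fitted curves.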
HT1080 IDH1KD tx: toxicity to HT-1080 IDH1 knockdown cells (counter line) | HT-1080 IDH1 knockdown viability, ATP luminescence, 48 h | Potency, µM (series often up to 46.1 µM), for the others: at the highest dose activity, negative = toxicity, actives largely listed as cytotoxic | hit rate 2% among 360,000;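 further: 0% = DMSO wells and -100% = cell-free medium wells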
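HT-1080-IDH1KD cells (IDH1 knocked down), 750/well in RPMI with 5% FBS, treated with compound 48 h at 37 degrees C. Viability by CellTiter-Glo luminescence, normalised to DMSO and no-cell wells; concentration-response curves classed.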
HT1080-NT tox: kills 2HG-producing HT-1080-NT fibrosarcoma cells; HT-1080-NT fibrosarcoma viability, CellTiter-Glo ATP luminescence, 48 h; Potency, µM (doses to about 46.1 µM), for inactives: at the top dose activity, negative = less viability, most hits filed as cytotoxic; hit rate 1.6% among 360,000; AID 686970;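 further: NT is the 2HG producing partner of a matched IDH1 knockdown line; 0% = DMSO-treated cells and -100% = media-only wells without cells; nearly all actives have a fitted effect of over 55% in size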
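HT-1080-NT; 750 cells/well; 5% FBS RPMI; 48 h compound, 37 degrees C; CellTiter-Glo luminescence; curve fitting and curve-class assignment.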
DT40 TDP1 no CPT: qHTS for Inhibitors of human tyrosyl-DNA phosphodiesterase 1 (TDP1): qHTS in cells in absence of CPT | DT40 Tdp1-/- hTDP1 cells, no CPT, ATP luminescence, 48 h | Potency, µM (top dose mostly 46.2 µM), for the others: at the highest dose activity change, negative = growth inhibition, actives largely listed as inhibitors | hit rate 15% among 420,000; further: nearly all actives have a fitted effect of over 55% in size
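Growth of hTDP1-complemented DT40 Tdp1-knockout cells is measured by ATP luminescence after at least 48 hr compound exposure at 37 °C, with DMSO substituting for the 20 nM CPT used in the parallel screen.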
KB-V1 MDR tox: kills drug-selected multidrug resistant KB-V1 cells | KB-V1 MDR cells viability, CellTiter-Glo, 72 h | Potency, µM (top dose mostly 46.1 µM), usual class: cytotoxic | hit rate 3.4% among 400,000; further: nearly all actives have a fitted effect of over 60% in size
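KB-V1 MDR subline cells in DMEM (phenol-red free, 10% FBS) exposed to compounds in qHTS concentration series for 72 h at 37 degrees C. Viability read by CellTiter-Glo luminescence; concentration-effect curves fitted after normalization and correction.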
TDP1 cell CPT: DT40-hTDP1 cell growth loss with CPT; chicken DT40 Tdp1-/-;hTDP1 cells + 20 nM CPT, ATP luminescence, 48 h; Potency, µM (top dose mostly 46.2 µM), for inactives: top-dose activity change, negative = growth inhibition, most hits filed as inhibitors; hit rate 12% among 420,000; further: nearly all actives have a fitted effect of over 55% in size
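Cell growth measured by CellTiter-Glo luminescence after a minimum 48 h, 37 C compound exposure with 20 nM CPT in Tdp1-knockout DT40 cells stably expressing hTDP1, seeded 400/well; qHTS titration format.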
* hit, by the source's call; i = inactive; ? = inconclusive; · = no result shown; [ ] = dose if it differs, or a comment. The call rests on the fitted dose curve; in most records, active means well fitted curve in the direction sought with a large enough effect; inconclusive means small, poorly fitted or top-dose-only effect, or another doubt; inactive means no such curve, though single readings can be large; an effect the other way counts as inactive or inconclusive. Unless noted, on the % scale 0 is the no-effect control and ±100 the full control effect; potency means the concentration at half of the fitted maximal effect.

SMILES	KB-3-1 tox	HT1080 IDH1KD tx	HT1080-NT tox	DT40 TDP1 no CPT	KB-V1 MDR tox	TDP1 cell CPT
COc1ccccc1-c1cc(NCc2ccccc2)ncn1	·	·	·	5.8µM*	·	6.5µM*
COc1cccc(OC)c1C(=O)NCCc1csc(-c2ccc(Cl)cc2)n1	i	·	·	?	i	?
C[C@@H](NC(=O)[C@@H]1Cc2ccccc2CN1)C(=O)NCC1CCCO1 (some centres not stated)	i	-2%	-6%	7%	i	-5%
COc1ccc(S(=O)(=O)NCCc2nnc3ccc(SCC(=O)Nc4cc(C)cc(C)c4)nn23)cc1	i	·	·	?	i	21µM*
CCc1nc2c(OCc3cc(Cl)cc(Cl)c3)cccn2c1N(C)C(=O)Nc1ccccc1OC	?	?	?	?	21µM*	23µM*
O=C(Nc1cccc([N+](=O)[O-])c1)Nc1ccc2c(c1)OCCO2	i	-3%	3%	?	?	?
COC(=O)C[C@@H]1C=C[C@H](NC(=O)Nc2ccc(F)cc2)[C@@H](CO)O1	i	?	24%	7%	i	-3%
Cc1cccc(N2C(=O)CC(SC(=Nc3ccccc3)Nc3ccccc3)C2=O)c1 (configuration not stated)	?	-23%	-17%	?	18µM*	?
CCOC(=O)C1=CN(Cc2cccc(F)c2)S(=O)(=O)N(C)C1c1ccc(F)c(Cl)c1 (configuration not stated)	i	1%	5%	16µM*	i	?
Cc1ccc(F)c(C(=O)N2CCCC(C)(C(=O)NS(=O)(=O)C3CC3)C2)c1F (configuration not stated)	i	2%	?	5.8µM*	i	6.5µM*
CC(Sc1nc2ccccc2c(=O)n1CC1CCCO1)C(=O)N(C)c1ccccc1 (configuration not stated)	i	0%	-8%	5.8µM*	i	21µM*
CCOC(=O)N1CCN(S(=O)(=O)c2ccc(C(=O)Nc3nc4ccc(F)cc4s3)cc2)CC1	?	3%	2%	6.5µM*	?	8.2µM*
CC(O)c1cccc(NC2=CC(=O)CC(C)(C)C2)c1 (configuration not stated)	i	-12%	0%[9.24 µM]	-7%	i	-7%
S=C(NCC1CCCO1)N1CCN(c2nc(-c3ccc(Cl)cc3)cs2)CC1 (configuration not stated)	?	?	?	15µM*	?	16µM*
CCOC(=O)c1cc(OC(=O)c2cc(OC)c(OC)c(OC)c2)n(-c2ccccc2)n1	i	·	·	·	i	·
CN(c1ccc(F)cc1)S(=O)(=O)c1ccc(Cl)c(C(=O)NCC(c2ccco2)N2CCCCC2)c1 (configuration not stated)	i	-7%	-4%	2.3µM*	?	2.3µM*
CC(=O)c1ccc(NC(=O)C(C)Oc2ccc(N(C)S(=O)(=O)c3ccc(C)cc3)cc2)cc1 (configuration not stated)	i	-2%	-2%	?	?	?
NC(=S)N/N=C/c1ccc(-c2ccc(Cl)c(Cl)c2)o1	i	-12%	-17%	13µM*	i	23µM*
O=C(CSc1ccc(-c2ccc(F)cc2)nn1)N1CCCc2ccccc21	i	3%	-2%	?	?	16µM*
Cc1ccc(Cc2c(-c3ccc(C#N)cc3)nc3c(C)cc(Br)cn23)cc1	i	-1%	-1%	?	i	?
O=C(NN=C(Cc1ccccc1)Cc1ccccc1)c1ccccc1F	i	0%	-9%	-3%	i	-14%
CCOc1ccc(Nc2ccc([N+](=O)[O-])c3nonc23)cc1	i	-26%	-27%	23µM*	i	?
COc1cccc(-c2nc(N3CCC(C)CC3)c3ccccc3n2)c1O	i	?	?	21µM*	16µM*	18µM*
c1ccc2c(c1)CC(N1CCCCC1)c1ccccc1S2 (configuration not stated)	i	8%	8%	?	i	?
Cn1cccc1/C=C1\SC(=Nc2ccc(O)cc2)NC1=O	0.29µM*	0.73µM*	0.52µM*	0.023µM*	i	0.041µM*
SMILES	KB-3-1 tox	HT1080 IDH1KD tx	HT1080-NT tox	DT40 TDP1 no CPT	KB-V1 MDR tox	TDP1 cell CPT
Cc1ccccc1CNC(=O)/C=C\C(=O)O	i	11%	16%	16%	i	3%
CCOC(=O)c1cc(C)n(S(=O)(=O)c2ccc(C)cc2)c1C	i	-8%	-11%	-24%	i	-20%
CCc1ccc(-c2nc(CSCC(=O)NCCCN3CCCC3=O)c(C)o2)cc1	i	-4%	-1%	?	16µM*	?
CN(C)c1ncc2nc(-c3cccs3)c(=O)n(-c3ccccc3)c2n1	·	·	·	24%	·	0%
Cc1c(C)c2ccc(O[C@@H]3O[C@H](CO)[C@@H](O)[C@H](O)[C@H]3O)c(C)c2oc1=O	i	13%	6%	-23%	i	28%
CC(C)=CCn1c2ccc(NC(=O)Nc3cccnc3)cc2c(=O)n1C	i	10%	?	?	i	-30%
CCCC1=C(C(=O)OCC)C(c2ccc(OC)c(CSc3ccccn3)c2)C(C#N)=C(N)O1 (configuration not stated)	i	-8%	-6%	?	21µM*	?
Cc1ccc(S(=O)(=O)N(C)C)cc1NC(=O)COc1ccccc1C(=O)Nc1ccccc1	i	2%	1%	9.2µM*	?	13µM*
COc1cc(OC)cc(C(=O)NCC(=O)OCc2cc(=O)oc3cc(OC)ccc23)c1	i	7%	6%	15%	i	11%
CCCCC(=O)NNC(=S)NC(=O)c1ccc([N+](=O)[O-])cc1	?	-23%	4%	29µM*	i	?
COc1ccc(C(CCNCc2ccc(OC(C)C)cc2)c2ccccc2OC)cc1 (configuration not stated)	?	?	?	16µM*	23µM*	23µM*
NC(=O)[C@@H]1CC2(CC(c3cccc(NC(=O)COc4ccc(Cl)cc4)c3)=NO2)CN1C(=O)c1ccccc1 (some centres not stated)	i	2%	3%	?	i	?
CC1(C(=O)Nc2ccc3c(c2)OCO3)CCN1C(=O)Cc1cccc2ccccc12 (configuration not stated)	i	-19%	-16%	16µM*	i	21µM*
CC(=O)c1cccc(NC(=O)Cn2cnc(S(=O)(=O)N3CCOCC3)c2)c1	i	3%	-3%	14%	i	-11%
O=C(Nc1ccc2c(c1)OCO2)C1CCN(S(=O)(=O)c2cccs2)CC1	i	-1%	?	-17%	i	-20%
N.N.O=C(O)C1(C(=O)O)CCC1.[Pt]	·	·	·	-6%	·	2%
CC1(C(=O)NS(=O)(=O)C2CC2)CCN(C(=O)c2ccc(F)cc2Cl)C1 (configuration not stated)	i	10%	23%	21%	i	3%
CCCCOc1ccc(OCCNS(=O)(=O)N(C)C)cc1	i	-3%	-25%	?	?	?

Screening results: PubChem, National Center for Advancing Translational Sciences (NCATS)
